Source: PubChem BioAssay (The Scripps Research Institute Molecular Screening Center)
Rows were chosen to be rich in hits. Some 2.6% of all compounds tested hit in one or more screens of this group.
PAFAH1B2 FP inh = inhibitors of human PAFAH1B2; P68402; recombinant PAFAH1B2, FP-rhodamine activity probe, fluorescence polarization; inhibition, % at 3.39 µM; 340,000 tested, 1.2% active;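 active means inhibition above the mean of all tested compounds plus 3 SD, cut at about 24% in these data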
PAFAH2 FP inh = inhibitors of human PAFAH2; Q99487; recombinant PAFAH2, FP-rhodamine activity probe, fluorescence polarization; inhibition, % at 3.39 µM; 340,000 tested, 0.99% active; AID 492956;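 active means inhibition above the mean over all tested compounds plus 3 SD, cut at about 30% in these data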;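 further: inhibitors block probe labeling of enzyme so polarization drops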
pPAFAH inh = inhibitors of human plasma PAF acetylhydrolase (pPAFAH) | Q13093 | recombinant pPAFAH, FP-rhodamine probe fluorescence polarization | inhibition, % at 3.39 µM | 330,000 tested, 1.5% active | AID 463082;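 active means inhibition above the mean inhibition across the screen plus 3 SD, cut at about 25% in these data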;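 further: inhibitors block binding of the rhodamine activity-based probe so polarization drops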
PKA-R2B act = activates the human PKA-R2B holoenzyme complex | 340,000 tested, 0.079% active | activation, % at 11.4 µM | P22694+P31323 | PKA-R2B holoenzyme dissociation, Cy5-IP20 fluorescence polarization; R2B truncated from residue 108, S112A mutant; 0% DMSO only, 100% 113 µM cGMP;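 active means activation above a cutoff set at the mean over all compounds plus 3 SD, cut at about 18% in these data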;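 further: higher means more holoenzyme dissociation and a rise in polarization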
Target sequence (P31323 whole entry, looked up, other chains not shown, the tested form may be a part): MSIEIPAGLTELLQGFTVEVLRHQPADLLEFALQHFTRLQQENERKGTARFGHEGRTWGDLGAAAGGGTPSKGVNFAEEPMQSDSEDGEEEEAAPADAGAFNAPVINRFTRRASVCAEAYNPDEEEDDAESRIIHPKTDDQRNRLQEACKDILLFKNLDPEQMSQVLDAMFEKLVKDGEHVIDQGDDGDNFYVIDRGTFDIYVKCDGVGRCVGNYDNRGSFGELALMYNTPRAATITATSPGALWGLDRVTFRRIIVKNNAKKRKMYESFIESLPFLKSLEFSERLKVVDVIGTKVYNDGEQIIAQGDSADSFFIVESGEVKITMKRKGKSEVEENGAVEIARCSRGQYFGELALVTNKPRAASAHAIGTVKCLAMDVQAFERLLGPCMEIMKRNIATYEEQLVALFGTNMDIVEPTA
PKA-R1A act = activates the PKA-R1A holoenzyme complex. P00514+P68181. activation, % at 11.4 µM. PKA-R1A dissociation, Cy5-IP20 fluorescence polarization; scaled: DMSO 0%, 113 µM cGMP 100%. 340,000 tested, 0.083% active;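 active means percent activation above the mean of all tested compounds plus 3 SD, cut at about 19% in these data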;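 further: higher means more PKAc released from R1A so a rise in polarization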
PAFAH1B3 inh = blocks human PAF acetylhydrolase 1B catalytic subunit 3; Q15102; recombinant PAFAH1B3, FP-rhodamine probe, fluorescence polarization; inhibition, % at 3.39 µM; 340,000 tested, 0.28% active; AID 492972;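 active means inhibition above the screen-wide average of all tested compounds plus 3 SD, cut at about 25% in these data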
Target sequence (Q15102 whole entry, looked up): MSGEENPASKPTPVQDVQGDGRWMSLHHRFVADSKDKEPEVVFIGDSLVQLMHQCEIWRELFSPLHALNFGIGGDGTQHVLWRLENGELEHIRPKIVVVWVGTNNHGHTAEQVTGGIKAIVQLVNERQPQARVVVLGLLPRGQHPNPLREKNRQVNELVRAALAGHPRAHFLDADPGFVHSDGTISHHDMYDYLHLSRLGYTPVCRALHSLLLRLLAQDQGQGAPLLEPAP
Numbers stand for hits.

CC(C)(C)OC(=O)N1CCC(NC(=O)c2nc[nH]c2C(=O)NCC(=O)OCc2ccccc2)CC1 was read as PAFAH1B2 FP inh inactive, PAFAH2 FP inh inactive, pPAFAH inh 33, PKA-R2B act inactive, PKA-R1A act inactive and PAFAH1B3 inh inactive.
For CC(C)(C)NCC(O)(c1ccc(Cl)cc1)c1ccc(Cl)cc1 the results were PAFAH1B2 FP inh inactive, PAFAH2 FP inh inactive, pPAFAH inh inactive, PKA-R2B act inactive, PKA-R1A act inactive and PAFAH1B3 inh inactive.
CCOc1ccc(OCCC(=O)N(CC)CC(=O)NCc2cccs2)cc1 was read as PAFAH1B2 FP inh inactive, PAFAH2 FP inh inactive, pPAFAH inh inactive, PKA-R2B act inactive, PKA-R1A act inactive and PAFAH1B3 inh inactive.
For O=C(OCC(=O)N1CCC(Cc2ccccc2)CC1)c1cncc(Br)c1 the results were PAFAH1B2 FP inh inactive, PAFAH2 FP inh inactive, pPAFAH inh inactive, PKA-R2B act inactive, PKA-R1A act inactive and PAFAH1B3 inh inactive.
O=S(=O)(c1ccccc1)N1CCC2(CC1)CO2 was read as PAFAH1B2 FP inh inactive, PAFAH2 FP inh inactive, pPAFAH inh inactive, PKA-R2B act inactive, PKA-R1A act inactive and PAFAH1B3 inh inactive.
O=C(O/N=C1\CCS(=O)(=O)c2sccc21)c1c(F)cccc1F was read as PAFAH1B2 FP inh inactive, PAFAH2 FP inh inactive, pPAFAH inh inactive, PKA-R2B act inactive, PKA-R1A act inactive and PAFAH1B3 inh inactive.
O=C(COC(=O)C1CC2C=CC1C2)NCc1ccc(F)cc1 (stereo not drawn) was read as PAFAH1B2 FP inh inactive, PAFAH2 FP inh inactive, pPAFAH inh inactive, PKA-R2B act inactive, PKA-R1A act inactive and PAFAH1B3 inh inactive.
COc1ccccc1C(=O)N/C(=C\c1cn(S(=O)(=O)N(C)C)c2ccccc12)C(=O)N1CCOCC1 was read as PAFAH1B2 FP inh inactive, PAFAH2 FP inh inactive, pPAFAH inh inactive, PKA-R2B act inactive, PKA-R1A act inactive and PAFAH1B3 inh inactive.
Cn1c(CNS(=O)(=O)c2ccc(Br)cc2)n[nH]c1=S was read as PAFAH1B2 FP inh 24, PAFAH2 FP inh inactive, pPAFAH inh inactive, PKA-R2B act inactive, PKA-R1A act inactive and PAFAH1B3 inh inactive.
`CCOc1ccc(C(=O)CC(C(=O)O)N2CCCCC2)cc1` (stereo not drawn) gave PAFAH1B2 FP inh inactive, PAFAH2 FP inh inactive, pPAFAH inh inactive, PKA-R2B act 18.5, PKA-R1A act inactive and PAFAH1B3 inh inactive.
`COc1cc(C=O)ccc1OCCSc1ccc(Cl)cc1` gave PAFAH1B2 FP inh 55.5, PAFAH2 FP inh inactive, pPAFAH inh inactive, PKA-R2B act inactive, PKA-R1A act inactive and PAFAH1B3 inh inactive.
`COC(=O)c1cc(NC(=O)CC(=O)c2cccc(N)c2)cc(C(=O)OC)c1` gave PKA-R2B act inactive and PKA-R1A act inactive.
For O=C(NCc1ccc2c(c1)OCO2)c1ccc(CSCc2ccc(Cl)cc2)o1 the results were PAFAH1B2 FP inh 25.7, PAFAH2 FP inh inactive, pPAFAH inh inactive, PKA-R2B act inactive, PKA-R1A act inactive and PAFAH1B3 inh inactive.
For CN1CCC(=O)N(CCSc2ccccc2)CC1 the results were PAFAH1B2 FP inh inactive, PAFAH2 FP inh inactive, pPAFAH inh inactive, PKA-R2B act inactive, PKA-R1A act inactive and PAFAH1B3 inh inactive.
For COc1ccccc1CC(=O)NCc1ccc2c(c1)OCO2 the results were PAFAH1B2 FP inh inactive, PAFAH2 FP inh inactive, pPAFAH inh inactive, PKA-R2B act inactive, PKA-R1A act inactive and PAFAH1B3 inh inactive.
CCN1CC(CN(C)Cc2nc(-c3ccco3)oc2C)CC1=O (stereo not drawn) was read as PAFAH1B2 FP inh inactive, PAFAH2 FP inh inactive, pPAFAH inh inactive, PKA-R2B act inactive, PKA-R1A act inactive and PAFAH1B3 inh inactive.
For Cc1ccc(CNC(=O)C(=O)NCC2CCCN2S(=O)(=O)c2cc(C)ccc2C)cc1 (stereo not drawn) the results were PAFAH1B2 FP inh 28, PAFAH2 FP inh inactive, pPAFAH inh inactive, PKA-R2B act inactive, PKA-R1A act inactive and PAFAH1B3 inh inactive.
`COc1cc(C(=O)OCC2CC(c3ccccc3)=NO2)cc(OC)c1OC` (stereo not drawn) gave PAFAH1B2 FP inh inactive, PAFAH2 FP inh inactive, pPAFAH inh inactive, PKA-R2B act inactive, PKA-R1A act inactive and PAFAH1B3 inh inactive.
Screening CN(CC(=O)Nc1ccc(Cl)c(Cl)c1)C(=O)C12CC3CC(CC(C3)C1)C2 returned PAFAH1B2 FP inh 26, PAFAH2 FP inh inactive, pPAFAH inh inactive, PKA-R2B act inactive, PKA-R1A act inactive and PAFAH1B3 inh inactive.
`O=S(=O)(NCc1ccc(Cl)cc1)c1ccc(Cl)nc1` gave PAFAH1B2 FP inh 34, PAFAH2 FP inh inactive, pPAFAH inh inactive, PKA-R2B act inactive, PKA-R1A act inactive and PAFAH1B3 inh inactive.
Screening O=C1CN(S(=O)(=O)c2ccc([N+](=O)[O-])cc2)CC(=O)N1 returned PAFAH1B2 FP inh inactive, PAFAH2 FP inh inactive, pPAFAH inh inactive, PKA-R2B act inactive, PKA-R1A act inactive and PAFAH1B3 inh inactive.
For O=C(NCCc1ccc(F)cc1)C(=O)NCC1CCCN1S(=O)(=O)c1cccs1 (stereo not drawn) the results were PAFAH1B2 FP inh inactive, PAFAH2 FP inh inactive, pPAFAH inh inactive, PKA-R2B act inactive, PKA-R1A act inactive and PAFAH1B3 inh inactive.
COc1ccc(NS(=O)(=O)c2cccc(C(=O)NNC(=O)c3ccc(NC(C)=O)cc3)c2)cc1 was read as PAFAH1B2 FP inh inactive, PAFAH2 FP inh inactive, pPAFAH inh 25.8, PKA-R2B act inactive, PKA-R1A act inactive and PAFAH1B3 inh inactive.
Screening Cc1ccc(NS(=O)(=O)c2ccc(C(=O)NC3CCN(Cc4ccccc4)CC3)cc2)cc1 returned PAFAH1B2 FP inh inactive, PAFAH2 FP inh inactive, pPAFAH inh 26.2, PKA-R2B act inactive, PKA-R1A act inactive and PAFAH1B3 inh inactive.
`COc1ccc(N)c2c1C(=O)c1ccccc1C2=O` gave PAFAH1B2 FP inh inactive, PAFAH2 FP inh inactive, pPAFAH inh inactive, PKA-R2B act inactive, PKA-R1A act inactive and PAFAH1B3 inh inactive.
`N/C(=N\OC(=O)c1ccc(Cl)cc1Cl)c1ccccc1` gave PAFAH1B2 FP inh inactive, PAFAH2 FP inh inactive, pPAFAH inh inactive, PKA-R2B act inactive, PKA-R1A act inactive and PAFAH1B3 inh inactive.
CCN(CC)C(=O)CSc1nc(O)cc(=O)n1-c1ccccc1OC was read as PAFAH1B2 FP inh inactive, PAFAH2 FP inh inactive, pPAFAH inh 25, PKA-R2B act inactive, PKA-R1A act inactive and PAFAH1B3 inh inactive.
For Cn1c(=O)oc2cc(S(=O)(=O)NCCC(=O)NCCc3ccc(Cl)cc3)ccc21 the results were PAFAH1B2 FP inh 32, PAFAH2 FP inh inactive, pPAFAH inh inactive, PKA-R2B act inactive, PKA-R1A act inactive and PAFAH1B3 inh inactive.
`O=[N+]([O-])c1cc(Cc2ccccc2)cc(C=Nc2ccc(N3CCOCC3)cc2)c1O` gave PAFAH1B2 FP inh 25, PAFAH2 FP inh inactive, pPAFAH inh 34, PKA-R2B act inactive, PKA-R1A act inactive and PAFAH1B3 inh inactive.
